According to the supplement of paper PMC6555819:

How the values were obtained:
Experiment in all cases: PBM binding z-score (relative to random genomic background probes); higher = stronger binding; sequences stand for … in GC…GCGATTGACAGCGTAGAATGAAGG
[1] = tested on: FXR:RXRa (NR concentration 270 nM, RXRa partner concentration 90 nM)
Summary of the method: (§1)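 Custom Agilent 4×180K protein-binding microarrays carried double-stranded probes. Their 34-nt variable regions held direct-repeat seeds, single-nucleotide variants, half-site ablations and random human genomic background sequences. Arrays were incubated 1 h with ligand-free nuclear receptor dimers in PBS pH 7.4, 2% milk, 0.02% Triton X-100, 1 mM DTT, 0.2 mg/mL BSA and 0.4 mg/ml salmon testes DNA. Antibodies against each partner (one per run) detected binding, and scanned fluorescence was regression-normalized. Binding z-scores use random background probes as reference.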

[2] = tested on: LXRa:RXRa (NR concentration 270 nM, RXRa partner concentration 90 nM)
Summary of the method: as §1

[3] = tested on: LXRa homodimer (NR concentration 270 nM)
Summary of the method: as §1

[4] = tested on: LXRb:RXRa (NR concentration 270 nM, RXRa partner concentration 90 nM)
Summary of the method: as §1

[5] = tested on: LXRb homodimer (NR concentration 270 nM)
Summary of the method: as §1

[6] = tested on: PPARa:RXRa (NR concentration 270 nM, RXRa partner concentration 90 nM)
Summary of the method: as §1

[7] = tested on: PPARg:RXRa (NR concentration 180 nM, RXRa partner concentration 90 nM)
Summary of the method: as §1

[8] = tested on: PPARg:RXRa 270nM:90nM, anti-RXR (NR concentration 270 nM, RXRa partner concentration 90 nM)
Summary of the method: as §1

[9] = tested on: PPARg:RXRa 30nM:10nM, anti-RXR (NR concentration 30 nM, RXRa partner concentration 10 nM)
Summary of the method: as §1

[10] = tested on: PPARg:RXRa 90nM:30nM, anti-RXR (NR concentration 90 nM, RXRa partner concentration 30 nM)
Summary of the method: as §1

[11] = tested on: PPARg:RXRa DBDmut IVT, anti-RXR (DBD mutation: RXRa K156A/R161A, NR concentration 270 nM, RXRa partner concentration 90 nM)
Summary of the method: as §1

[12] = tested on: PPARg:RXRa IVT, anti-PPARg (NR concentration 270 nM, RXRa partner concentration 90 nM)
Summary of the method: as §1

[13] = tested on: PPARg DBDmut IVT, anti-PPARg (DBD mutation: PPARg1 K132A/R137A, NR concentration 270 nM)
Summary of the method: as §1

[14] = tested on: PPARg homodimer (NR concentration 180 nM)
Summary of the method: as §1

[15] = tested on: PXR:RXRa (NR concentration 270 nM, RXRa partner concentration 90 nM)
Summary of the method: as §1

[16] = tested on: PXR homodimer (NR concentration 270 nM)
Summary of the method: as §1

[17] = tested on: RARa:RXR (NR concentration 270 nM, RXRa partner concentration 90 nM)
Summary of the method: as §1

[18] = tested on: RARa homodimer (NR concentration 270 nM)
Summary of the method: as §1

[19] = tested on: RARb:RXRa (NR concentration 270 nM, RXRa partner concentration 90 nM)
Summary of the method: as §1

[20] = tested on: PPARg DBDmut:RXRa IVT, anti-PPARg (DBD mutation: PPARg1 K132A/R137A, NR concentration 270 nM, RXRa partner concentration 90 nM)
Summary of the method: as §1

| Sequence | PBM binding z-score [1] | PBM binding z-score [2] | PBM binding z-score [3] | PBM binding z-score [4] | PBM binding z-score [5] | PBM binding z-score [6] | PBM binding z-score [7] | PBM binding z-score [8] | PBM binding z-score [9] | PBM binding z-score [10] | PBM binding z-score [11] | PBM binding z-score [12] | PBM binding z-score [13] | PBM binding z-score [14] | PBM binding z-score [15] | PBM binding z-score [16] | PBM binding z-score [17] | PBM binding z-score [18] | PBM binding z-score [19] | PBM binding z-score [20] |
| --- | --- | --- | --- | --- | --- | --- | --- | --- | --- | --- | --- | --- | --- | --- | --- | --- | --- | --- | --- | --- |
| ATATATAGGTTAGGGTCATTCAGAAAGTAGGGAA | 5.26 | 4.34 | 1.79 | 4.71 | 2.26 | 5.6 | 8.16 | 6.57 | 4.73 | 6.58 | 6.92 | 6.72 | 2.87 | 4.26 | 4.79 | 2.81 | 5.43 | 2.83 | 3.58 |  |
| CGAACCAGGTCACCAGGACAGTGAAGAGGTTGGA | 5.33 | 3.4 | 0.19 | 2.53 | -0.432 | 4.96 | 6.6 | 5.66 | 2.44 | 4.73 | 5.49 | 6.38 | 0.103 | 2.28 | 2.81 | 0.0931 | 3.75 | 0.523 | 4.37 |  |
| ATACGTAGGTTATCGGGTCATTCAGTTTGCGCAT | 3.01 | 3.2 | 1.41 | 2.88 | 1.18 | 3.58 |  | 3.39 | 0.883 | 2.46 | 3.06 | 3.95 | 0.954 | 2.79 | 3.74 | 8.01 | 3.84 | 0.759 | 2.59 | 1.74 |
| CGAACTAGGTCACGAGGACAGTGAAGAGGTTGGA | 4.56 | 2.89 | 0.291 | 1.98 | -0.399 | 5.33 | 8.72 | 7.24 | 5.15 | 6.84 | 8.67 | 8.88 | 1.07 | 2.21 | 1.87 | 0.184 | 3.07 | 0.4 | 4.39 |  |
| CCTTACGGGTCTAGGTTATAGCACGGGTGGTACG | -0.122 | -0.0116 | 0.0619 | -0.517 | -0.281 | 0.0671 |  | -0.00243 | -0.428 | -0.39 | -0.763 | 0.098 | -0.738 | -0.385 | -0.387 | -0.0571 | 0.0446 | -0.0691 | 0.467 | -1.1 |
| CAAACTAGGTCACGAGGTCAAAGTCCGCTTCCCG | 7.24 | 6 | 5.08 | 5.41 | 1.09 | 6.85 |  | 8.27 | 7.29 | 8.74 | 8.56 | 9.04 | 3.48 | 3.45 | 6.15 | 3.42 | 6.91 | 1.34 | 5.48 | 2.5 |
| GGAACTAGGGCAAAGTTGATAGCATCTGTCGACG | -0.124 | -0.2 | -0.596 | 0.16 | -0.519 | 5.37 |  | 8.84 | 8.63 | 9.67 | 7.94 | 7.8 | 2.6 | 2.98 | -0.217 | -0.423 | 0.0303 | -0.192 | 1.48 | 3.88 |
| GATTCAGGGTCAGCTAGAGGCCAGAGTATGGAAA | 5.24 | 3.64 | -0.0707 | 3.25 | -0.355 | 5.13 |  | 4.14 | 1.13 | 3.05 | 1.78 | 3.04 | -0.207 | 2.1 | 3.77 | 0.432 | 4.59 | 0.68 | 4.5 | 0.184 |
| CAAAGTAGGTCAAGGTCAAAGTCGGTTTGTGCCA | 6.64 | 5.74 | 4.44 | 4.67 | 1.7 | 6.22 |  | 8.02 | 7.19 | 8.49 | 8.64 | 9.04 | 3.56 | 4.77 | 5.48 | 2.55 | 5.94 | 2.15 | 5.07 | 5.79 |
| AGTCAAAGTTCAGGACGAGATAACGTAAAGCACG | 3.4 | 3.72 | 1.12 | 1.81 | 0.41 | 3.28 |  | 4.8 | 2.31 | 3.71 | -0.425 | 1.35 | 0.865 | 1.35 | 1.99 | 0.795 | 1.85 | 1.11 | 4.1 | 0.702 |
| CAAACTAGGTCAAGGGGTCAAAGTCCGCTTCCCG | 7.14 | 6.22 | 3.83 | 6.08 | 1.17 | 6.9 |  | 8.96 | 8.47 | 9.27 | 8.13 | 8.72 | 1.52 | 6.55 | 6.31 | 1.78 | 7.88 | 1.67 | 5.46 | 0.711 |
| CGAACTAGGTCCTTGACAGGACAGTGAATAGTAA | -0.28 | -0.522 | 0.156 | -0.566 | -0.907 | 0.107 |  | 0.252 | -0.201 | -0.145 | 3.56 | 2.67 | 0.14 | -0.238 | -0.527 | -0.0323 | -0.228 | -0.233 | -0.0437 | -0.17 |
| CCGACTGGGGCAAAGGTTACGATACTCAGTACGA | 1.82 | 1.6 | -0.076 | 2 | -1.04 | 5.62 |  | 9.56 | 9.53 | 11.7 | 4.56 | 6.38 | 0.584 | 4 | 2.51 | -0.536 | 4.39 | -0.413 | 2.57 | 0.809 |
